# Source: PubChem BioAssay (NCI)
# The panel holds about 79,000 compounds, 15% with a hit somewhere; the sample as a whole holds those more often. A number with no mark means an inactive call. Calls of active or inactive are those of the source. No stated cut-off is given here; in the data, active means growth inhibition above about 70%; inactive means the rest.
# How the values were obtained:
# [1] = NCI Yeast Anticancer Drug Screen. Data for the rad50 strain (AID 155);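 further: 0% = growth of vehicle-only cultures of the same strain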; conditions: S. cerevisiae rad50 strain growth inhibition; at 50.0 µM; hits give high values
# How it was run: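 Yeast carrying a defined DNA repair defect were exposed to test compounds, and growth was compared with vehicle-treated controls to give percent inhibition.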
# [2] = NCI Yeast Anticancer Drug Screen. Data for the mec2-1 strain (AID 157); conditions: S. cerevisiae mec2-1 strain, at 50.0 µM, hits give high values
# How it was run: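 Each compound was tested on mec2-1 yeast, a strain altered in DNA damage repair or cell cycle control. Growth inhibition is reported relative to vehicle.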
# [3] = NCI Yeast Anticancer Drug Screen. Data for the sgs1 mgt1 strain (AID 161);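 further: 0% = growth of cultures given vehicle only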; conditions: S. cerevisiae sgs1 mgt1 strain, at 50.0 µM, hits give high values
# How it was run: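 Inhibition of yeast growth, normalised to vehicle-treated controls, is reported for a strain bearing genetic alterations in DNA damage repair.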
# [4] = NCI Yeast Anticancer Drug Screen. Data for the cln2 rad14 strain (AID 165);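 further: 0% = growth equal to vehicle treated cultures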; conditions: S. cerevisiae cln2 rad14 strain, at 50.0 µM, hits give high values
# How it was run: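 Test compounds were added to cln2 rad14 yeast cultures; inhibition of growth was then determined by comparison with vehicle treatment.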
# [5] = NCI Yeast Anticancer Drug Screen. Data for the bub3 strain (AID 167); conditions: S. cerevisiae bub3 mutant strain, at 50.0 µM, hits give high values
# How it was run: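 Compounds were applied to a genetically altered yeast strain carrying a cell-cycle control defect. Growth inhibition was scored against vehicle-treated controls.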
# [6] = NCI Yeast Anticancer Drug Screen. Data for the mlh1 rad18 strain (AID 175); conditions: S. cerevisiae mlh1 rad18 strain growth inhibition; at 50.0 µM; hits give high values
# How it was run: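 Inhibition values reflect reduced growth of mutant yeast versus vehicle-treated controls following compound exposure; the mutations affect DNA damage repair.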
SMILES,growth inhibition [1],growth inhibition [2],growth inhibition [3],growth inhibition [4],growth inhibition [5],growth inhibition [6]
CCCCS(=O)(=O)C(c1ccccc1)c1ccccc1,69.2%,97.4% (active),96% (active),56.5%,96.5% (active),96.4% (active)
CC[C@@H]1C[C@H]2CC3c4[nH]c5ccc(O)cc5c4CCN(C2)C31,3.4%,-24.4%,23.6%,5.35%,-1.45%,5.6%
CC(Br)C(N)=O (configuration not stated),-14.4%,-17.8%,-14.1%,-20.4%,-4.9%,-13.8%
CN(C)C(=O)Oc1ccc(Cl)cc1Cl,9.2%,18.1%,-5.8%,-7.3%,-9.35%,32.6%
[N-]=[N+]=CC(=O)CCC(=O)C=[N+]=[N-],10.2%,-24%,-27.1%,-19.5%,-20.6%,-67.8%
CNc1cccc2ccccc12,-3.3%,-14.1%,-54.5%,-36.5%,-28.6%,-0.35%
O=[As]c1ccc2c(c1)NC(O)=CO2 (configuration not stated),21.9%,38.6%,20.7%,27.9%,20.4%,32.5%
CN(N)/N=N/c1nc[nH]c1[N+](=O)[O-],-11.9%,-24.6%,-2.6%,4.85%,-12.1%,-3.4%
CC(=O)Oc1cccc(C#N)c1,-3.1%,1.25%,1.7%,-24.8%,6.65%,5.05%
c1cc(C2N3CCCN2CC3)ccn1 (configuration not stated),10%,-27.7%,-34%,-19.9%,-2.35%,-15.2%
F[C](F)(F)[Hg][c]1ccccc1,99.3% (active),99.7% (active),99.5% (active),98.8% (active),99.5% (active),99.3% (active)
OCCSCSCCO,-5.8%,-8.8%,5.8%,10.2%,-2.8%,0.8%
CC(Cc1ccc2c(c1)OCO2)NCC(O)c1ccc(O)c(O)c1 (configuration not stated),14.6%,-20.2%,18.2%,5%,32.2%,26.6%
C[C@]12CC[C@H]3[C@@H](CCC4=CC(=O)CC[C@@]43C)[C@]1(O)CC[C@]2(O)C(=O)CO,11.2%,-12.6%,-30.4%,-2.05%,-17.3%,-9.1%
c1ccc(CC2NC(Cc3ccccc3)N3C(Cc4ccccc4)N23)cc1 (configuration not stated),-2.65%,1.9%,0.9%,-6.25%,9%,3.45%
O=C(NCC(O)CO)c1cc(N(CCCl)CCCl)c([N+](=O)[O-])cc1[N+](=O)[O-] (configuration not stated),3.8%,-35.9%,-10.5%,-63.6%,-10.4%,6.35%
NC(=O)C[CH2][Sn]([Cl])([Cl])[CH2]CC(N)=O,-5.65%,-5.5%,3.55%,5.3%,7.9%,-7%
COC(=O)C1C(O)CC2CCC1[N+]2(C)C (configuration not stated),3.3%,5.8%,12.4%,2.05%,36.9%,-6.8%
CCOP(=O)(OCC)SC#N,15.1%,-2.85%,-6.4%,6.5%,-1.05%,16.1%
C[N+]1(C)CCCC1c1cccnc1 (configuration not stated),42.8%,7.35%,-2.45%,-15.2%,14.4%,29.9%
C=CCOC(=O)C(Br)CC (configuration not stated),7.65%,-3.2%,-3.7%,-6.25%,11.9%,-14.5%

SMILES,growth inhibition [1],growth inhibition [2],growth inhibition [3],growth inhibition [4],growth inhibition [5],growth inhibition [6]
CC(=O)CCC(=O)O.[Ni],-37.5%,0.2%,-7.45%,-27.4%,-7.65%,1.9%
CC(=O)CC(C)=O,-7.2%,3.8%,-3%,-11.3%,1.7%,1.8%
CCOP(=O)(OCC)/C(C#N)=C/c1cccn1C,-0.95%,-32.7%,-44%,-17.2%,-21.8%,-7.35%
CCC1(O)N=C(c2ccccc2)c2ccccc2-n2cccc21 (configuration not stated),1.7%,4.25%,8.65%,0.55%,2.2%,6.5%
CCN1CCOC(O)(c2cc(Cl)cc(Cl)c2Cl)C1 (configuration not stated),17.4%,-11.2%,8.9%,-24.7%,26.1%,14.8%
CCCC[N+]1(C)CCC(OC(=O)C(O)(c2ccccc2)C2CCCC2)C1 (configuration not stated),15.6%,5.25%,5.3%,-32.8%,-6.3%,-5.5%
CCOC(=O)C1C2(C(C)=O)C=Nc3c(C#N)cnn3C12C(=O)OCC (configuration not stated),0.9%,-3.35%,4.85%,28.4%,4.2%,-7.95%
O=[As](O)(O)c1ccc(N=Nc2ccc([As](=O)(O)O)cc2)cc1,-0.35%,11.1%,-15.9%,6.8%,-22.5%,-16.6%
CN(C1CCCC1)C1CCCC1,-27.1%,-25.9%,-24.1%,5.3%,2.25%,-7.7%
CC/C(=C(/CC)c1ccc(OP(=O)(Cl)N(CCCl)CCCl)cc1)c1ccc(OP(=O)(Cl)N(CCCl)CCCl)cc1 (configuration not stated),-2.35%,-18%,-8.3%,-1.9%,-2.45%,37.5%
C[N+]1(CCCl)CCc2ccc([N+](=O)[O-])cc2C1 (configuration not stated),-36.9%,-35.5%,6.95%,0.8%,9.3%,-13.8%
COc1ccc2c(c1OC(C)=O)-c1cc(OC(C)=O)cc3c1C(C2)N(C(=O)CN(CCCl)CCCl)CC3 (configuration not stated),-6.4%,-6%,-1.95%,-13%,-0.05%,-6.6%
CN1CN(c2ccccc2)C2(CCN(Cc3csc4ccccc34)CC2)C1=O,-50.9%,-31.5%,-47.5%,-1.3%,-7.1%,-20.1%
Clc1cccc(Cl)c1NC1=NCCS1,-11.7%,-20.8%,12.7%,6.1%,-2.25%,6.45%
CCCCOP(=O)(Cc1ccccc1)Oc1ccccc1 (configuration not stated),73% (active),32%,68.8%,50.4%,35.3%,27.6%
CCCC[S][Sn-]([CH2]CCC)([CH2]CCC)[CH2]CCC,98.7% (active),98.7% (active),99.2% (active),98.5% (active),99% (active),99% (active)
O=C/C=C/c1ccco1,17.4%,-14.3%,-15.2%,14.2%,-8.45%,31.8%
CNC(=O)Oc1cccc(N)c1,5.35%,-1.1%,5.85%,7.3%,-22.1%,-0.05%
O=C1C=CC(=O)N1CO,23.2%,19.2%,9%,6.4%,26.9%,9.25%
COC(=O)CCCCCCCCCCN(CCCl)CCCl,39.6%,29.1%,31.9%,26.2%,21%,67%
CC1(C)OC2(C)CCC1C1C2N1C(=O)c1ccccc1 (configuration not stated),0.75%,-9.75%,5.25%,4.95%,19.2%,-6.2%
